Screening data from PubChem BioAssay.
Giardia killer = kills Giardia lamblia | hit rate 0.15% among 340,000 | AID 540267 | activity change, % at 7.66 µM, hits read low | Giardia lamblia trophozoite viability; in the data active = activity change below about -80%; inconclusive = between about -30% and that limit;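 note: parasites exposed to compound for two days anaerobically before the ATP read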
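Luminescence from cellular ATP indicates surviving trophozoites (100 cells/well) following 48 hrs anaerobic compound treatment at 37 deg C; signal develops 15-30 min at room temperature.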
Sfp inh = Sfp phosphopantetheinyl transferase inhibition; Q9F4F7; Biochemical Sfp PPTase activity, qHTS; Potency, µM, for inactives: largest response in the series, negative = inhibition, actives largely listed as inhibitors; hit rate 3.5% among 310,000;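 note: the enzyme is Sfp with the accession as filed and its product quenches rhodamine fluorescence; potency is the fitted concentration of half-maximal effect; 0% = enzyme reaction without inhibitor and -100% = no enzyme wells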
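Buffer: 50 mM Hepes-Na pH 7.6, 10 mM MgCl2, 0.01% Nonidet P-40, 0.01% BSA. Enzyme 15 nM, pre-exposed to compound 15 min; substrates then added and fluorescence change tracked over 30 min.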
ELG1 DNA repair = inhibitors of ELG1-dependent DNA repair in HEK293T cells | HEK293T ELG1-luciferase reporter, luminescence, 16 h; DNA damage induced by 5-fluorouridine | AID 504467 | Potency, µM (top dose mostly 46.1 µM), for inactives: top-dose activity change, negative = inhibition, hits mostly inhibitors | hit rate 2.3% among 330,000; note: potency is the fitted concentration of half-maximal effect; nearly all actives have a fitted effect of over 55% in size
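Luminescence from the luciferase reporter, measured 30 min after ONE-Glo reagent at room temperature, was the read-out. Beforehand, 2,000 cells per well were exposed for 16 hr at 37 °C to 5-fluorouridine together with compound or vehicle.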
FBPA coupling cs = counter-screen for Giardia aldolase inhibitors: coupling enzyme system. hit rate 0.67% among 290,000. coupling enzyme system counterscreen, AmpLite Red fluorescence. activity change, negative = inhibition, % at 58.2 µM, hits read low; in the data active = activity change below about -30%
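Coupling enzymes only (glyceraldehyde-3-phosphate) + compound, at 57.5 uM final, 10 min RT; add substrate/coupling/AmpLite Red mix, 20 min RT; fluorescence ex 525/em 598 nm. Actives flag coupling-system interference.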
The depositor's hits bear a star. In the library only some 5.5% were active in any assay of this set; here they are far more common. Unless noted, calls come from the whole dose curve; as a rule, active = well fitted curve in the direction sought with a large enough effect; inconclusive = small, poorly fitted or top-dose-only effect, or another doubt; inactive = no such curve, though single readings can be large; an effect the other way counts as inactive or inconclusive. Unless noted, % is set by controls: 0 for no effect and ±100 for the full control effect.

What do the screens show for `COc1cccc2[nH]c3c(N4CCCCC4)ncnc3c12`?
Giardia killer: -6.7; Sfp inh: -12.1%; ELG1 DNA repair: inconclusive; FBPA coupling cs: -10.8

How did O=C(CSc1nc2cc(Cl)ccc2s1)NC(=O)NCc1ccco1 do in these assays?
Giardia killer: 22.6; Sfp inh: 89.1µM*; ELG1 DNA repair: 17.5%; FBPA coupling cs: -3.0

How did CC(C)(C)c1cc[n+](C2=C([O-])c3ccccc3C(=O)/C2=N\S(=O)(=O)c2cccs2)cc1 do in these assays?
Giardia killer: 14.8; Sfp inh: -24.8%; ELG1 DNA repair: 2.91µM*; FBPA coupling cs: -57.2*

Results for CCc1ccc(OCC2c3cc(OC)c(OC)cc3CCN2C(=S)NCCOC)cc1 (stereo not given) ?
Giardia killer: -19.2; Sfp inh: -8.3%; ELG1 DNA repair: 23.1µM*; FBPA coupling cs: -0.1

How did Cc1cccc(CNc2ccnc(-c3ccccc3CN(C)C)n2)c1 do in these assays?
Sfp inh: -2.9%; FBPA coupling cs: 4.7

Results for CC(C)CO/N=C1/C[C@@H](O)[C@@H](O)[C@@H]2[C@@H]3C(=O)N([C@@H](C)c4ccccc4)C(=O)[C@H]3CC[C@@H]12 ?
Sfp inh: inconclusive; FBPA coupling cs: -0.6

What do the screens show for `NC(=O)N/N=C/c1ccc(N2CCOCC2)s1`?
Giardia killer: -8.4; Sfp inh: 79.4µM*; ELG1 DNA repair: -11.9%; FBPA coupling cs: -2.5

How did COc1cccc(-c2nn(-c3ccccc3)cc2C(=O)OCC(=O)Nc2ncc(Cl)cc2Cl)c1 do in these assays?
Giardia killer: -0.6; Sfp inh: inconclusive; ELG1 DNA repair: 20.6µM*; FBPA coupling cs: 2.8

How did CCOC(=O)c1c(C)oc2c1c(CN1CCN(C(=O)OCC)CC1)c(O)c1ccccc12 do in these assays?
Giardia killer: -11.8; Sfp inh: -20.5%; ELG1 DNA repair: inconclusive; FBPA coupling cs: -23.4

Results for O=C(Cc1ccccc1F)Nc1ccc(S(=O)(=O)Nc2ncccn2)cc1 ?
Giardia killer: 4.4; Sfp inh: 6.6%; ELG1 DNA repair: 7.8%; FBPA coupling cs: 1.3

How did N#Cc1ccccc1Cn1cc(/C=C/[N+](=O)[O-])c2ccccc21 do in these assays?
Giardia killer: -2.3; Sfp inh: -28.3%; ELG1 DNA repair: 20.6µM*; FBPA coupling cs: -4.1

What do the screens show for `COc1cccc(/C=C2\SC(=S)N(CCC(=O)NC3C=CS(=O)(=O)C3)C2=O)c1` (stereo not given)?
Giardia killer: -1.4; Sfp inh: -9.9%; ELG1 DNA repair: 4.61µM*; FBPA coupling cs: -1.3

How did O=c1[nH]c2cc3c(cc2cc1CN(Cc1nnnn1C1CCCC1)C1CCCC1)OCCO3 do in these assays?
Giardia killer: 6.9; Sfp inh: -6.2%; ELG1 DNA repair: 13µM*; FBPA coupling cs: 2.5

How did O=C(Nc1ccc(Cl)cc1)OCCN1CCN(Cc2ccccc2)CCC1=O do in these assays?
Sfp inh: -4.1%; FBPA coupling cs: 5.2

Results for C1CC(=NN=C2CCSCC2)CCS1 ?
Giardia killer: -2.3

What do the screens show for `CCOC(=O)c1nn(C)c2[nH]c(=O)n(C)c(=O)c12`?
Giardia killer: -11.3

Results for COc1ccccc1-n1c(SCC(=O)Nc2ccc(NC(C)=O)cc2)nc2c([nH]c3ccccc32)c1=O ?
Giardia killer: 28.7; Sfp inh: 25.6%; ELG1 DNA repair: 10.3µM*; FBPA coupling cs: 3.0

What do the screens show for `CC(=O)Nc1ccc(NC(=O)CSc2nc3c([nH]c4ccccc43)c(=O)n2-c2ccccc2F)cc1`?
Giardia killer: -14.8; Sfp inh: 23.8%; ELG1 DNA repair: 16.4µM*

What do the screens show for `O=c1c(-c2cc(F)cc(F)c2)nc2cnc(N3CCNCC3)nc2n1Cc1ccc(F)cc1`?
Sfp inh: 17.8µM*; FBPA coupling cs: 0.4

How did COc1ccc(C(=O)Nc2nc3c(s2)Cc2cc(OC)ccc2-3)cc1 do in these assays?
Giardia killer: -5.5; Sfp inh: 79.4µM*; ELG1 DNA repair: inconclusive

How did CCOCCCN(C(=O)Cn1nnc(-c2ccc(C)o2)n1)C(C(=O)NC1CCCC1)c1ccc(C)o1 (stereo not given) do in these assays?
Giardia killer: 2.2; Sfp inh: 6.3%; ELG1 DNA repair: 7.1%; FBPA coupling cs: -0.3

Results for O=C(O)c1ccc(C(=O)Nc2cccc3cccnc23)cc1 ?
Giardia killer: -28.2

Results for O=C(NN=Cc1ccc(N2CCOCC2)s1)c1ccc([N+](=O)[O-])cc1 ?
Giardia killer: -17.2; ELG1 DNA repair: 9.2µM*

Results for CNC[C@H](CC1CCCCC1)NC[C@H](Cc1ccccc1)NCCC12CC3CC(CC(C3)C1)C2 ?
Giardia killer: -11.2; Sfp inh: 44.7µM*; ELG1 DNA repair: inconclusive; FBPA coupling cs: -1.8

What do the screens show for `CCCCN1CC(O)C(O)C(O)C1CO` (stereo not given)?
Sfp inh: 2.2%

What do the screens show for `COc1cc(-c2noc(CCCC(=O)NCc3ccccc3)n2)cc(OC)c1OC`?
Giardia killer: 3.6; Sfp inh: -3.7%; ELG1 DNA repair: 18.4µM*; FBPA coupling cs: -1.1

Results for CC(=O)N1c2ccccc2S(=O)(=O)c2c1ccc1ccccc21 ?
Giardia killer: -1.7

What do the screens show for `CC1CCN(C2CCN(C(=O)c3ccccc3F)CC2)CC1`?
Giardia killer: -11.3; Sfp inh: -12.5%; ELG1 DNA repair: -6.8%; FBPA coupling cs: -2.6

How did Cc1ccc(NC(=S)/C(=C(\[O-])c2ccc(Cl)s2)[n+]2cccc(CO)c2)cc1C do in these assays?
Giardia killer: -18.9; Sfp inh: 25.1µM*; ELG1 DNA repair: inconclusive; FBPA coupling cs: -11.5

What do the screens show for `c1cc2c(cc1CN1CCN(C3CCCCCC3)CC1)OCO2`?
Giardia killer: -27.7; Sfp inh: 56.2µM*; ELG1 DNA repair: 1.9%; FBPA coupling cs: 0.4

What do the screens show for `COc1cc(NC(=S)N2CCOCC2)c(OC)cc1Cl`?
Giardia killer: -20.4; Sfp inh: 6.6%; ELG1 DNA repair: 12.5%; FBPA coupling cs: 3.8

What do the screens show for `CCOC(=O)CN1C(=O)S/C(=C\c2ccc(-c3cccc(C(=O)O)c3C)o2)C1=O`?
Giardia killer: 0.9

What do the screens show for `O=C1CCc2cccc(O)c2N1`?
Giardia killer: 19.1

Results for COc1ccccc1/C=N/NC(=O)c1c(-c2ccccc2)noc1C ?
Giardia killer: 2.9; Sfp inh: 20.3%; ELG1 DNA repair: 2.1%; FBPA coupling cs: -33.8*

How did COc1cc(C2NC(=S)NC(c3ccccc3)=C2C(C)=O)cc(Cl)c1OCC(=O)O (stereo not given) do in these assays?
Giardia killer: -1.1; Sfp inh: 89.1µM*; ELG1 DNA repair: 24.9%; FBPA coupling cs: 13.7

How did CSc1nc2c(c(=O)[nH]c(=O)n2C)n1Cc1ccccc1Cl do in these assays?
Giardia killer: -4.2; Sfp inh: 7.7%; ELG1 DNA repair: inconclusive; FBPA coupling cs: -1.1
